Where “and” joins values, the source holds several entries; their conditions need not be identical. Equal values may be shown once. Records with an inconclusive call do not appear. Where a call stands in place of a potency, no number is given. Calls of active or inactive are those of the source. Unless noted, the call rests on the fitted dose curve; in most records, active means well fitted curve in the direction sought with a large enough effect; inconclusive means small, poorly fitted or top-dose-only effect, or another doubt; inactive means no such curve, though single readings can be large; an effect the other way counts as inactive or inconclusive.
Tests used:
[1] = Primary qHTS for small molecule stabilizers of the endoplasmic reticulum resident proteome: Secreted ER Calcium Modulated Protein (SERCaMP) assay (AID 1508630)
Procedure, shortened: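 GLuc-SERCaMP-expressing SH-SY5Y cells, pretreated 16 h with compound, are challenged with thapsigargin to empty ER calcium stores; after 4 h, coelenterazine is added directly to the medium and luminescence is imaged.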

[2] = target: Cytochrome P450 2C9 (Homo sapiens) (UniProt P11712); experiment: Cytochrome P450 family 2 subfamily C member 9 (CYP2C9) small molecule antagonists: luciferase biochemical (cell-free) qHTS assay (AID 1645842; active means well fitted curve in the direction sought with a large enough effect in the repeat runs; an effect the other way counts as inactive or inconclusive; further: nearly all actives have a fitted effect of over 55% in size; further: potency means the concentration at half of the fitted maximal effect)
Sequence of Cytochrome P450 2C9 (Homo sapiens) (P11712 whole entry, looked up): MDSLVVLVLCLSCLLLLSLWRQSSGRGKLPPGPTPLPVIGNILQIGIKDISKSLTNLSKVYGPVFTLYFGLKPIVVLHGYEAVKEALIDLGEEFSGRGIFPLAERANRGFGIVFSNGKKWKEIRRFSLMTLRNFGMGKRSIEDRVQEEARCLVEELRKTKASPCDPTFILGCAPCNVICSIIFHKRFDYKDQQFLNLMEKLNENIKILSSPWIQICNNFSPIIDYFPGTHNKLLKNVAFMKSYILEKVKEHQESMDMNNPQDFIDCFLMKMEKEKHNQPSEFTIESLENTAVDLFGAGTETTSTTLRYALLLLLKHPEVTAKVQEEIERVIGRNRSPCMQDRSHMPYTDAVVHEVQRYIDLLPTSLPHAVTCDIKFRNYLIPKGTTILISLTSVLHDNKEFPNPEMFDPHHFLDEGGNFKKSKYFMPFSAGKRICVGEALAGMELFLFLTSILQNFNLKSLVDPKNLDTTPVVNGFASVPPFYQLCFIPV
Procedure, shortened: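 Luminescence, after 20 min with luciferin detection reagent, reflected CYP2C9 turnover during a 1 h NADPH-driven reaction at 37C. Enzyme-substrate mix contained 0.4% bovine serum albumin and was preincubated with compound 10 min at room temperature.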

[3] = target: Cytochrome P450 2D6 (Homo sapiens) (UniProt P10635); experiment: Cytochrome P450 family 2 subfamily D member 6 (CYP2D6) small molecule antagonists: luciferase biochemical (cell-free) qHTS assay (AID 1645840; active means well fitted curve in the direction sought with a large enough effect in the repeat runs; an effect the other way counts as inactive or inconclusive; further: nearly all actives have a fitted effect of over 55% in size; further: potency means the concentration at half of the fitted maximal effect)
Sequence of Cytochrome P450 2D6 (Homo sapiens) (P10635 whole entry, looked up): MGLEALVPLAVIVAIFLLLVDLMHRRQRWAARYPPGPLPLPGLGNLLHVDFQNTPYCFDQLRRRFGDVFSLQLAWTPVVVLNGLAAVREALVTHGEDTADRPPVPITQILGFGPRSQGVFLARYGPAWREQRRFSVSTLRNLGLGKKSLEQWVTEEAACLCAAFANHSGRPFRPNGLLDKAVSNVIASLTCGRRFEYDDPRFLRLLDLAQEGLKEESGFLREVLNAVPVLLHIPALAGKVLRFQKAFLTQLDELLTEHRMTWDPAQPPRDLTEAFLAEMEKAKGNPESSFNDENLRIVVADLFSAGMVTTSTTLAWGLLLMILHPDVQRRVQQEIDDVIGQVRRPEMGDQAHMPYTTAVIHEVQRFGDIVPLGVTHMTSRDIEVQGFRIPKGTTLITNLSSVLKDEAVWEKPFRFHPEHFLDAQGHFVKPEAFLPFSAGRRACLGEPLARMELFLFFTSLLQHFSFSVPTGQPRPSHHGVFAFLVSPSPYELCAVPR
Procedure, shortened: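 P450-Glo luminescent screen: recombinant CYP2D6 enzyme–proluciferin substrate mix preincubated with compound 10 min at room temperature, then NADPH regeneration added for 1 h at room temperature. Detection reagent added for 20 min; luciferin light read as relative luminescence units.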

[4] = Primary qHTS for inhibitors of nuclear receptor binding SET domain protein 2 (NSD2) in an isogenic RCH-ACV NSD2 p.E1099K mutant (9B) (AID 1645876); further: nearly all actives have a fitted effect of over 70% in size; further: potency means the concentration at half of the fitted maximal effect
[5] = Primary qHTS for inhibitors of nuclear receptor binding SET domain protein 2 (NSD2) in an RCH-ACV wild type WT cells (2C) (AID 1645877); further: nearly all actives have a fitted effect of over 70% in size; further: potency means the concentration at half of the fitted maximal effect

## O=C(c1ccc(F)c(F)c1Nc1ccc(I)cc1F)N1CC(O)([C@H]2CCCCN2)C1
[1]
  Potency: inactive
[2]
  Potency: inactive

## CC1=C(CC(=O)O)c2cc(F)ccc2C1=Cc1ccc(S(C)=O)cc1 (stereo not drawn)
[1]
  Potency: inactive

## COc1ccc(CCC(=O)Nc2nc3ccc(Cl)cc3s2)cc1OC
[1]
  Potency: inactive
[3]
  Potency: inactive
[2]
  Potency: 6.01 µM (active)
[4]
  Potency: inactive
[5]
  Potency: inactive

## C[C@@H](NC(=O)c1ncnc(N)c1Cl)c1ncc(C(=O)Nc2cc(C(F)(F)F)c(Cl)cn2)s1
[1]
  Potency: inactive
[3]
  Potency: inactive

## COc1cc(C=CC(=O)O)ccc1O
[1]
  Potency: inactive

## Cc1cnc(CNC(=O)c2c(=O)c3ccc(N4CCCN(C)CC4)nc3n3c2sc2ccccc23)cn1
[1]
  Potency: inactive
[2]
  Potency: inactive
[4]
  Potency: 152 nM (active)
[5]
  Potency: 0.121 µM (active)

## CN1CCc2c(n(Cc3ccc(C(=O)NO)cc3)c3ccccc23)C1
[3]
  Potency: 6.74 µM (active)
[4]
  Potency: 18.3 µM (active) and 16.6 µM (active)

## CCC(C)SSc1ncc[nH]1 (stereo not drawn)
[1]
  Potency: inactive
[4]
  Potency: 9340 nM (active)
[5]
  Potency: 8.33 µM (active)

## C=CC[N+]1([C@H]2C[C@H]3[C@@H]4CC[C@H]5C[C@H](O)[C@@H](N6CCOCC6)C[C@]5(C)[C@@H]4CC[C@]3(C)[C@H]2OC(C)=O)CCCC1
[1]
  Potency: inactive

## CN1[C@H]2CC[C@H]1CC(OC(=O)c1c[nH]c3ccccc13)C2 (stereo partly drawn)
[1]
  Potency: inactive
[2]
  Potency: inactive
